Assay in all cases: DAPPL (digital affinity profiling via proximity ligation, sequencing); 10 mM Tris-HCl pH 7.5, 50 mM NaCl, 1 mM DTT, 4% glycerol, room temperature, 30 min; GST-TFs on glutathione beads, 16-mer random dsDNA library, 0.1% formaldehyde crosslink after washing; high values mean tight binding
Holding throughout (conditions): protein: recombinant; tags: N-terminal GST; dsDNA, one strand shown

The target of assay [1] is T1, FLI1 (Homo sapiens, UniProt Q01543 1-452).
T1 sequence: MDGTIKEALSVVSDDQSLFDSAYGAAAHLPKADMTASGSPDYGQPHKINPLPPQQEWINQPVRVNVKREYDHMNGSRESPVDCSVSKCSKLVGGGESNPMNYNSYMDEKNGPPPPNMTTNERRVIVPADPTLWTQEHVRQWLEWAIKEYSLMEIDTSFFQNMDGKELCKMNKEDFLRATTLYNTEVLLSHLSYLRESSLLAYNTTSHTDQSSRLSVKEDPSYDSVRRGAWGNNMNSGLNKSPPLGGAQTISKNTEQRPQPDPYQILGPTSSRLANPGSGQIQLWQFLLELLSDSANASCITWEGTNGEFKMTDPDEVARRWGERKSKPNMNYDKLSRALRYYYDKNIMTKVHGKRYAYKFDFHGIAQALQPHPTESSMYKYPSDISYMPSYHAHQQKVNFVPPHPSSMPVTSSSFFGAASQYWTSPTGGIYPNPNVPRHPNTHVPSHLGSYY
The method, boiled down: (§1)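 Human transcription factors carrying a GST fusion were produced in yeast, bound to glutathione beads, tagged with DNA barcodes and pooled together with a tag-only sample. Each pool was held with 200 nmole of a random double-stranded 16-mer DNA library in Tris/NaCl/DTT/glycerol buffer for 30 min at room temperature, then washed, crosslinked in 0.1% formaldehyde, proximity-ligated with BsaI/T4 ligase (1 h, 37 °C), PCR-amplified and sequenced on an Illumina NextSeq500. Binding signal is the read frequency of each hexamer for a given factor divided by its frequency in the tag-only sample.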

Assay [2] deals with T2, ELK1 (Homo sapiens, UniProt P19419 1-428).
T2 sequence: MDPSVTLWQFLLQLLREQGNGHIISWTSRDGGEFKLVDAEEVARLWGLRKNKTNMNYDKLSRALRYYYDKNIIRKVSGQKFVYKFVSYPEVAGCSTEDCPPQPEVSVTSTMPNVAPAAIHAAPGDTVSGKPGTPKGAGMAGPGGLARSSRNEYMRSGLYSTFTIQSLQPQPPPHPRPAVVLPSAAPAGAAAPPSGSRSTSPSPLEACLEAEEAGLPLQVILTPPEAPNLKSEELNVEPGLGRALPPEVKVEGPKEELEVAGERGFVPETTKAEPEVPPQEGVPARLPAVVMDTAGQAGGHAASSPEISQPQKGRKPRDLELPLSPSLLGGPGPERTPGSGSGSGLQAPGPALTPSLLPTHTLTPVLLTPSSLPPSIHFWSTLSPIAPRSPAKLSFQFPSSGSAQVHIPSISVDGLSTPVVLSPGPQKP
The procedure, abridged: as §1

For assay [3], the target named is T3, GABPA (Homo sapiens, UniProt Q06546 1-454).
T3 sequence: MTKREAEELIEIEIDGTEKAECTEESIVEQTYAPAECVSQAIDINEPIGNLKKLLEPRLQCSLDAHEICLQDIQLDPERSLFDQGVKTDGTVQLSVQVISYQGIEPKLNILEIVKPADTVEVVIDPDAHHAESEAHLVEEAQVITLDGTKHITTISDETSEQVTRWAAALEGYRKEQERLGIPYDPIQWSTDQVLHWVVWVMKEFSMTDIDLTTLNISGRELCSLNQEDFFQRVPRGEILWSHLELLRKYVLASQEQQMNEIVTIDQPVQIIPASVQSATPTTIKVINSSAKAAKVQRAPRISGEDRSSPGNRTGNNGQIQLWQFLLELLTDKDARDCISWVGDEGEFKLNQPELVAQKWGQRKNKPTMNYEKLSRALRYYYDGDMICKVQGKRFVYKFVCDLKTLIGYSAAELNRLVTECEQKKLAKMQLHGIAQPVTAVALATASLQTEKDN
The method, boiled down: as §1

Assay [4] addresses T4, ERG (Homo sapiens, UniProt P11308 1-479).
T4 sequence: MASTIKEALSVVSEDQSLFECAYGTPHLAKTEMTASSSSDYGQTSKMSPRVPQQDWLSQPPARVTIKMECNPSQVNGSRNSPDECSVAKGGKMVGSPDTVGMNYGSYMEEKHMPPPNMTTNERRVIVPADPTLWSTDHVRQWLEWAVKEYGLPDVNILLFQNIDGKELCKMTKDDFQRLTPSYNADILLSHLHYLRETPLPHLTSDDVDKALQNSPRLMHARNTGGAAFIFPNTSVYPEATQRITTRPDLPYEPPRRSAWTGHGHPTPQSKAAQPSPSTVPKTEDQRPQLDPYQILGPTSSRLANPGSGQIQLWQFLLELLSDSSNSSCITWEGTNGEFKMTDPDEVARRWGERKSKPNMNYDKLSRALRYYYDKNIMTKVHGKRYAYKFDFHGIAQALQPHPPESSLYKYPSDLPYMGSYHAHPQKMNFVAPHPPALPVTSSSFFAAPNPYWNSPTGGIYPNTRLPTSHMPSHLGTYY
The procedure, abridged:
as §1

Assay [5] deals with ELF1 (Homo sapiens, UniProt P32519 1-619). The procedure, abridged:
as §1

In assay [6] the target is T5, EHF (Homo sapiens, UniProt Q9NZC4 1-300).
T5 sequence: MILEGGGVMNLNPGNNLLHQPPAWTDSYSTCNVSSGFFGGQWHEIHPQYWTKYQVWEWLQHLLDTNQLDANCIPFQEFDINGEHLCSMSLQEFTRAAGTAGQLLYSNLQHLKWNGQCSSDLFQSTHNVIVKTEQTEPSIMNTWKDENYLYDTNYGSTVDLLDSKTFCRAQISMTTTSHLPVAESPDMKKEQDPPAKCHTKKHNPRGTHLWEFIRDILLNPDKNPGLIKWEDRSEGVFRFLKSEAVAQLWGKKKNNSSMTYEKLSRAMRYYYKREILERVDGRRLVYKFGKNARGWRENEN
The method, boiled down:
as §1

In assay [7] the target is SPI1 (Homo sapiens, UniProt P17947 1-270). The method, boiled down:
as §1

For assay [8], the target named is SPIB (Homo sapiens, UniProt Q01892 1-262). The procedure, abridged: as §1
Sequence of SPIB (Q01892 whole entry): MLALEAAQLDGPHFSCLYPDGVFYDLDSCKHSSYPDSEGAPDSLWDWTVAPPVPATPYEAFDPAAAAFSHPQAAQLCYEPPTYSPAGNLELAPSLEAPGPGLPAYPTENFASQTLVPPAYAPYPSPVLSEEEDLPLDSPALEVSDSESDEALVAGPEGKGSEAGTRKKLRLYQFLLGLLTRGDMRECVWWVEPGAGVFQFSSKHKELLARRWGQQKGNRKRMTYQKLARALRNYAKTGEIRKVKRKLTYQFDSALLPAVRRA
The target in assay [9] is T6, ELK3 (Homo sapiens, UniProt P41970 1-407).
T6 sequence: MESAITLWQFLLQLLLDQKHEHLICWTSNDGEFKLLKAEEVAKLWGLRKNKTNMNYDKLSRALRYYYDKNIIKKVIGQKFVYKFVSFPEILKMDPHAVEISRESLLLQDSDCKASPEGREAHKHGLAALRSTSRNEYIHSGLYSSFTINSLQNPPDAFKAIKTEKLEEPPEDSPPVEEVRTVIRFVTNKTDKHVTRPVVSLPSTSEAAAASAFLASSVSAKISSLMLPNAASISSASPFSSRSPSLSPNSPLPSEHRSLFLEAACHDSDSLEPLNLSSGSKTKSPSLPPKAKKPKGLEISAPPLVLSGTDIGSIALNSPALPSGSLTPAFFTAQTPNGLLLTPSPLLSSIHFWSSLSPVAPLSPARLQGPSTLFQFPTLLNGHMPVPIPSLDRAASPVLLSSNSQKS
The procedure, abridged:
as §1

Sequence of ELF1 (P32519 whole entry): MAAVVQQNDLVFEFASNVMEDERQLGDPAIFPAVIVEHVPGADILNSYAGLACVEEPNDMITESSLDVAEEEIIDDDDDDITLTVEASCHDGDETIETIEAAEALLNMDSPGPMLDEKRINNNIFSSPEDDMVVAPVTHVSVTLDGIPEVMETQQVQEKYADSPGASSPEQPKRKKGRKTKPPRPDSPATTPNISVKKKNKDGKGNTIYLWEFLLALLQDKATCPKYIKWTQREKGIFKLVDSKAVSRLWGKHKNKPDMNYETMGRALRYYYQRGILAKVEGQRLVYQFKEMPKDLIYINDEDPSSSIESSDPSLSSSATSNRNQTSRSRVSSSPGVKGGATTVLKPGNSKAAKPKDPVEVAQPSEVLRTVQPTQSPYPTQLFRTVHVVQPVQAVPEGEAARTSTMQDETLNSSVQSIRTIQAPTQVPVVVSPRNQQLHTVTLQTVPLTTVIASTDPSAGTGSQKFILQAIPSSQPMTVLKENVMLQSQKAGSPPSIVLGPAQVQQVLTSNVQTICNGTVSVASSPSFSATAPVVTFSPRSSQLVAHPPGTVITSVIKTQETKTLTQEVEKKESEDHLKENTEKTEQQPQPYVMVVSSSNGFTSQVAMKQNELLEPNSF

As to TCAACT, the binding signal was 1.31 fold enrichment (6-mer frequency, TF over GST control) in [1]; 1.31 fold enrichment (6-mer frequency, TF over GST control) in assay [2]; 1.34 fold enrichment (6-mer frequency, TF over GST control) in [3]; 1.31 fold enrichment (6-mer frequency, TF over GST control) in assay [4]; 1.31 fold enrichment (6-mer frequency, TF over GST control) in assay [5]; 1.35 fold enrichment (6-mer frequency, TF over GST control) in assay [6]. The binding signal in [7] is 1.36 fold enrichment (6-mer frequency, TF over GST control); in assay [8], 1.3 fold enrichment (6-mer frequency, TF over GST control); in assay [9], 1.22 fold enrichment (6-mer frequency, TF over GST control).

For the sequence AATACT, the binding signal in assay [1] is 1.16 fold enrichment (6-mer frequency, TF over GST control); in assay [2], 1.19 fold enrichment (6-mer frequency, TF over GST control); in [3], 1.23 fold enrichment (6-mer frequency, TF over GST control); in [4], 1.22 fold enrichment (6-mer frequency, TF over GST control); in assay [5], 1.29 fold enrichment (6-mer frequency, TF over GST control); in assay [6], 1.24 fold enrichment (6-mer frequency, TF over GST control). In addition, the binding signal was 1.21 fold enrichment (6-mer frequency, TF over GST control) in assay [7]; 1.14 fold enrichment (6-mer frequency, TF over GST control) in [8]; 1.23 fold enrichment (6-mer frequency, TF over GST control) in [9].

On to AACTTT, for which the binding signal in assay [1] was 1.38 fold enrichment (6-mer frequency, TF over GST control); in [2], 1.27 fold enrichment (6-mer frequency, TF over GST control); in assay [3], 1.17 fold enrichment (6-mer frequency, TF over GST control); in assay [4], 1.16 fold enrichment (6-mer frequency, TF over GST control); in assay [5], 1.23 fold enrichment (6-mer frequency, TF over GST control); in assay [6], 1.18 fold enrichment (6-mer frequency, TF over GST control). In addition, the binding signal in assay [7] is 1.23 fold enrichment (6-mer frequency, TF over GST control); in assay [8] it was 1.32 fold enrichment (6-mer frequency, TF over GST control); in [9] it was 1.2 fold enrichment (6-mer frequency, TF over GST control).

On to ATAATC, for which the binding signal in assay [1] is 1.17 fold enrichment (6-mer frequency, TF over GST control); in [2] it was 1.16 fold enrichment (6-mer frequency, TF over GST control); in assay [3], 1.14 fold enrichment (6-mer frequency, TF over GST control); in assay [4], 1.13 fold enrichment (6-mer frequency, TF over GST control); in assay [5], 1.07 fold enrichment (6-mer frequency, TF over GST control); in assay [6], 1.14 fold enrichment (6-mer frequency, TF over GST control). In addition, the binding signal in assay [7] is 1.1 fold enrichment (6-mer frequency, TF over GST control); in assay [8], 1.08 fold enrichment (6-mer frequency, TF over GST control); in [9], 1.17 fold enrichment (6-mer frequency, TF over GST control).

Consider AAACAA, for which the binding signal is 1.24 fold enrichment (6-mer frequency, TF over GST control) in assay [1]; 1.33 fold enrichment (6-mer frequency, TF over GST control) in assay [2]; 1.2 fold enrichment (6-mer frequency, TF over GST control) in [3]; 1.38 fold enrichment (6-mer frequency, TF over GST control) in assay [4]; 1.28 fold enrichment (6-mer frequency, TF over GST control) in assay [5]; 1.26 fold enrichment (6-mer frequency, TF over GST control) in [6]. In addition, the binding signal was 1.32 fold enrichment (6-mer frequency, TF over GST control) in assay [7]; 1.21 fold enrichment (6-mer frequency, TF over GST control) in [8]; 1.36 fold enrichment (6-mer frequency, TF over GST control) in assay [9].

For ATTGTA, the binding signal in assay [1] was 1.22 fold enrichment (6-mer frequency, TF over GST control); in assay [2] it was 1.33 fold enrichment (6-mer frequency, TF over GST control); in assay [3], 1.17 fold enrichment (6-mer frequency, TF over GST control); in assay [4], 1.19 fold enrichment (6-mer frequency, TF over GST control); in [5] it was 1.24 fold enrichment (6-mer frequency, TF over GST control); in assay [6] it was 1.22 fold enrichment (6-mer frequency, TF over GST control). Moreover, the binding signal in [7] was 1.09 fold enrichment (6-mer frequency, TF over GST control); in assay [8], 1.24 fold enrichment (6-mer frequency, TF over GST control); in [9], 1.27 fold enrichment (6-mer frequency, TF over GST control).

As for AACCCG, the binding signal was 1.36 fold enrichment (6-mer frequency, TF over GST control) in assay [1]; 1.44 fold enrichment (6-mer frequency, TF over GST control) in assay [2]; 1.31 fold enrichment (6-mer frequency, TF over GST control) in assay [3]; 1.46 fold enrichment (6-mer frequency, TF over GST control) in [4]; 1.5 fold enrichment (6-mer frequency, TF over GST control) in [5]; 1.54 fold enrichment (6-mer frequency, TF over GST control) in [6]. Moreover, the binding signal was 1.36 fold enrichment (6-mer frequency, TF over GST control) in assay [7]; 1.46 fold enrichment (6-mer frequency, TF over GST control) in assay [8]; 1.49 fold enrichment (6-mer frequency, TF over GST control) in [9].

With AAAACT, the binding signal was 1.23 fold enrichment (6-mer frequency, TF over GST control) in [1]; 1.16 fold enrichment (6-mer frequency, TF over GST control) in assay [2]; 1.15 fold enrichment (6-mer frequency, TF over GST control) in assay [3]; 1.17 fold enrichment (6-mer frequency, TF over GST control) in assay [4]; 1.25 fold enrichment (6-mer frequency, TF over GST control) in [5]; 1.24 fold enrichment (6-mer frequency, TF over GST control) in [6]. For the same sequence, the binding signal in assay [7] was 1.17 fold enrichment (6-mer frequency, TF over GST control); in assay [8] it was 1.23 fold enrichment (6-mer frequency, TF over GST control); in [9], 1.19 fold enrichment (6-mer frequency, TF over GST control).

Source of the values: publication PMC7862700, “An all-to-all approach to the identification of sequence-specific readers for epigenetic DNA modifications on cytosine”.
